Assay [1] is described as follows: binders of probe aFSTL3 on microarray, primary screen, stem cell growth factor project, biochemical, small-molecule microarray, fluorescence 635/667 (AID 1064).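 Also: measures binding of the biotinylated anti-FSTL3 antibody to printed compounds.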 The note with it: higher = more signal.
Assay [2] in a line: binders from COS7 lysate, DM2A8 probe, primary screen, torsin A project, cell lysate, small-molecule microarray, fluorescence 635/667 (AID 1065). The note with it: higher = more signal, COS7 lysate expressing mutant human TOR1A.
A short description of assay [3]: binders of probe aFGF2 on microarray, primary screen, stem cell growth factor project, biochemical, small-molecule microarray, fluorescence 635/667 (AID 1067).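 Also: measures binding of biotinylated aFGF2 protein to printed compounds on slides; z-score merges feature fluorescence and signal-to-noise across triplicate slides.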 The note with it: higher = more signal.
Assay [4] is described as follows: binders of probe aFGF10 on microarray, primary screen, stem cell growth factor project, biochemical, small-molecule microarray, fluorescence 635/667 (AID 1071).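 Also: score merges 667 nm spot intensity and signal to noise from triplicate slides.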 Conditions: higher = more signal.
The target of assay [5] is Neurogenic locus notch homolog protein 2 (Homo sapiens) (UniProt Q04721). Description: Notch2 binders on small-molecule microarrays, primary screen, biochemical, small-molecule microarray, 635 nm fluorescence, stem cell growth factors (AID 1073). Conditions: Notch2 binding, higher = more signal.
Neurogenic locus notch homolog protein 2 (Homo sapiens), sequence (Q04721 whole entry, looked up, canonical isoform): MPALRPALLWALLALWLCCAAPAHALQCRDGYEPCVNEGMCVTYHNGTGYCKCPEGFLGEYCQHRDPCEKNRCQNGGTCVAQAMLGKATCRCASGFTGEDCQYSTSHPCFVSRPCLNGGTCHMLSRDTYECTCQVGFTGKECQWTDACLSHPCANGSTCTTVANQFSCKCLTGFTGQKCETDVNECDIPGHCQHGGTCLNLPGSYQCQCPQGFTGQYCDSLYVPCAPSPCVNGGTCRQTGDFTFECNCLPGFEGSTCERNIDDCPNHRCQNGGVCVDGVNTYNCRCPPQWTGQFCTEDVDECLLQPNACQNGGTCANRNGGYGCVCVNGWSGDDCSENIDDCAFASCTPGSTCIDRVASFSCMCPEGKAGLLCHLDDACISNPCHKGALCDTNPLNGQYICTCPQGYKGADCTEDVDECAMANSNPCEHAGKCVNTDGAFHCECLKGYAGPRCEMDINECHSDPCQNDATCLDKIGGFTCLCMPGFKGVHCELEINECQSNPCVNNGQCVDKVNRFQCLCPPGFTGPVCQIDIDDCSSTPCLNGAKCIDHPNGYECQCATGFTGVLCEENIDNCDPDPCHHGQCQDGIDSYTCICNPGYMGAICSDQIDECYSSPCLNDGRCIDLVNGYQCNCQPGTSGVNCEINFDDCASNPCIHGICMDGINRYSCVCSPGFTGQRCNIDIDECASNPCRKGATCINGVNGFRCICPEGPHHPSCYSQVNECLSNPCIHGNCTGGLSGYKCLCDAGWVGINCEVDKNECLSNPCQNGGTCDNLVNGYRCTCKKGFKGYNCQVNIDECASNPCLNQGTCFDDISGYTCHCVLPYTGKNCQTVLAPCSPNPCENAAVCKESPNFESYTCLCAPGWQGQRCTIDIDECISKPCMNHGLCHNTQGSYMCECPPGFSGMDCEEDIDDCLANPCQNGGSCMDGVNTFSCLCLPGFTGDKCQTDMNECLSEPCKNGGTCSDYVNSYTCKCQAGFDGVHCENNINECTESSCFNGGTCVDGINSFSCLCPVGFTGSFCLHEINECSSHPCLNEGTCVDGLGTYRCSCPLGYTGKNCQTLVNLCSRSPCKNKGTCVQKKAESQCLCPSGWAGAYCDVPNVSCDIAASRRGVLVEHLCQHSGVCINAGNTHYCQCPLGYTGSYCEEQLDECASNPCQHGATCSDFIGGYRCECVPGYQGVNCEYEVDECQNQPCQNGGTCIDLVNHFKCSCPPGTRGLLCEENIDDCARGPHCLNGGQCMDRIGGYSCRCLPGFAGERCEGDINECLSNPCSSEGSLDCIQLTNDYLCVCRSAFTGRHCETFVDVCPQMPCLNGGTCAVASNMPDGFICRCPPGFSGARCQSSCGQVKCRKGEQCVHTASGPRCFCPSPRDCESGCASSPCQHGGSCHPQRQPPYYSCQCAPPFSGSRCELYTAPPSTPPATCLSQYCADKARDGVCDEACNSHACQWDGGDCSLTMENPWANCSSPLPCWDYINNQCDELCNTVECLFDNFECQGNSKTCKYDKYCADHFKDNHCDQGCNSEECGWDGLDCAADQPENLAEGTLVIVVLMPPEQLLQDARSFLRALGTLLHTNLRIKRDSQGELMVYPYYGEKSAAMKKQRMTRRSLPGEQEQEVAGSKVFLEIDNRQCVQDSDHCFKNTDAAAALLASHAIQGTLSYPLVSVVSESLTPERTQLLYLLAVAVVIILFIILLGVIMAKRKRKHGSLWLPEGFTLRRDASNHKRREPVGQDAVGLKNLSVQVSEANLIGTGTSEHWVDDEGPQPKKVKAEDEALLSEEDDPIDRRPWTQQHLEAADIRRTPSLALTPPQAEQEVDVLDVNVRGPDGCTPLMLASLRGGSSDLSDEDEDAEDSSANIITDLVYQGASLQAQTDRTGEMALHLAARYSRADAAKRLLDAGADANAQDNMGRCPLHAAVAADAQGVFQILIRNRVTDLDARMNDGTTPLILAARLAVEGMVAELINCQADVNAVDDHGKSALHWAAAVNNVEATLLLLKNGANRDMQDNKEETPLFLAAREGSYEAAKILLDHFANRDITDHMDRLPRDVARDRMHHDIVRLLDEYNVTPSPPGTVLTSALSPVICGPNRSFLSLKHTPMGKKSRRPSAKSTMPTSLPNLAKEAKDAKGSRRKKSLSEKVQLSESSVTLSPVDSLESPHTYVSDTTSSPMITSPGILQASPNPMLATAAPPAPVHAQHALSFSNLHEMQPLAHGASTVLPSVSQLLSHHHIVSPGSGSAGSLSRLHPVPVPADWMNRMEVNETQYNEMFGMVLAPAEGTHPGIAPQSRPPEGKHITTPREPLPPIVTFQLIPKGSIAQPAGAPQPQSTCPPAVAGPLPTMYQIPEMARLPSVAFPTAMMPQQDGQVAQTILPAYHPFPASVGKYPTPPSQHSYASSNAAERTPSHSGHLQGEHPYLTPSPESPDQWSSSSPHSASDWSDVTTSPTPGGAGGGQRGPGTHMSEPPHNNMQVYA
The target in assay [6] is Pro-neuregulin-1, membrane-bound isoform (Homo sapiens) (UniProt Q02297). Description: NRG1 binders on small-molecule microarrays, primary screen, psychiatric disease protein project, biochemical, small-molecule microarray, fluorescence 635/667 (AID 1075).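 Also: score combines 667 nm spot fluorescence with signal to noise.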 Conditions: NRG1 binding, 635 nm fluorescence, higher = more signal.
Pro-neuregulin-1, membrane-bound isoform (Homo sapiens), sequence (Q02297 whole entry, looked up, the tested form may be a part, canonical isoform): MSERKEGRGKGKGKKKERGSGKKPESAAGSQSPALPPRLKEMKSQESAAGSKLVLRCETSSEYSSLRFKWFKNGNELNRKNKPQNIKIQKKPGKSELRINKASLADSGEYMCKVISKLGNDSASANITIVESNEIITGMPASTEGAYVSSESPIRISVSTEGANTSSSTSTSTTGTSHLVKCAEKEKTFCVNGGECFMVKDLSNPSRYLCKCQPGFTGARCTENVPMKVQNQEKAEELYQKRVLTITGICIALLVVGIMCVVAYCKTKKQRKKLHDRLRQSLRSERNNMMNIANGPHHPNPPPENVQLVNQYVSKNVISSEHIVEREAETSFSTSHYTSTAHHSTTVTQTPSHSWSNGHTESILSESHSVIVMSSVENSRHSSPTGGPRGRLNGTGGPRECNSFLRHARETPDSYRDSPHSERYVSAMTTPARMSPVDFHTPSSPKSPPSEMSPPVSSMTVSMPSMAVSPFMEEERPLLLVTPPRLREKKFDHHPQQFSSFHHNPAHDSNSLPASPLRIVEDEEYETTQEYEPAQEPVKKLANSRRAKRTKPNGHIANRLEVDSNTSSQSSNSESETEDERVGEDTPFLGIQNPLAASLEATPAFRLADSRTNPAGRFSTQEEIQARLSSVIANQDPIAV
Assay [7] deals with Neuregulin-1 EGF-like domain. Description: binders of neuregulin-1 EGF-like domain, primary screen, biochemical, small-molecule microarray, 635 nm fluorescence (AID 1081).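 Also: binding of the protein to compounds printed on small-molecule microarray slides.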 The note with it: small-molecule microarray binding, higher = more signal.
The nature of assay [8]: FRG1 promoter luciferase signal modulators, primary screen, FRG1 inhibition for FSHD, cell-based, C2C12 myotubes, firefly/Renilla luciferase, luminescence (AID 1084). The note with it: higher = more signal, called active from +8 up or from −8 down.
A short description of assay [9]: binders of probe aFST on microarray, primary screen, stem cell growth factor project, biochemical, small-molecule microarray, fluorescence 635/667 (AID 1086).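 Also: score merges 667 nm fluorescence with signal-to-noise of each printed compound spot.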 The note with it: higher = more signal.
The nature of assay [10]: binders of probe aHhip on microarray, primary screen, stem cell growth factor project, biochemical, small-molecule microarray, fluorescence 635/667 (AID 1087).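 Also: score merges spot fluorescence at 667nm with spot signal to noise ratio.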 Conditions: higher = more signal.

The results in this text go back to PubChem BioAssay.

Calls of active or inactive are those of the source.

Turning to `C=C(C(=O)CC[C@@H](OC(C)=O)c1ccc(OCCO)cc1)C(C)C`, the composite z-score was 0.0823 in assay [1]; 0.366 in assay [2]; -0.0676 in assay [3]; 0.853 in assay [4]; 0.146 in [5]; 0.845 in assay [6]. Besides, the composite z-score was 1.19 in assay [7], -0.193 in [9] and -0.287 in [10]. Besides, in [8], the z-score was 2.4 (inactive).

Take `[N-]=[N+]=Nc1ccccc1C[C@]1(C(=O)N2CCCCC2)N=C(c2ccc(OCCCO)cc2)O[C@H]1c1ccccc1N=[N+]=[N-]`: the composite z-score is 0.368 in assay [1]; -0.155 in [2]; 0.14 in assay [3]; 0.771 in assay [4]; 1.53 in assay [5]; 1.71 in assay [6]. For the same compound, the results for the composite z-score in [7], in assay [9] and in assay [10] were 1.01, 0.991 and -0.305, respectively. Moreover, in assay [8], the z-score is -1.68 (inactive).

Consider `Cc1ccc([C@H]2C(C(=O)O)=C[C@@H](C(C)C)N2S(=O)(=O)c2ccc(C)cc2)cc1`, for which the composite z-score in assay [1] is -0.0974; in [2], -0.304; in [3] it was -0.0667; in assay [4], 0.163; in assay [5], 1.14; in assay [6], 1.19. Besides, the composite z-score is 1.31 in assay [7], 0.384 in assay [9] and -0.287 in assay [10]. Further, in [8], the z-score is -1.57 (inactive).

For the compound `Cc1ccc(S[C@]2(C(=O)NCCCN(C)C)CC(=O)N(C(C)C)[C@@H]2c2ccc(CO)cc2I)cc1`, the composite z-score in [1] was 0.052; in assay [2], -0.54; in assay [3], -0.0954; in assay [4] it was -0.238; in assay [5], -0.373; in assay [6] it was 0.994. Further, the composite z-score is 0.861 in [7], -0.152 in assay [9] and -0.354 in [10]. The z-score in [8] was -0.312 (inactive).

With `O=C1OCCC=C[C@H]2OC34C=CCN(c5ccc6ccccc6c5)C(=O)[C@H]3N(CCCCCCO)C(=O)[C@@H]4C12` (stereo not given in full), the composite z-score is 0.366 in assay [1]; 0.79 in [2]; -0.143 in assay [3]; -0.367 in assay [4]; -0.834 in assay [5]; 2.03 in assay [6]. Moreover, the values for the composite z-score in assay [7], in [9] and in [10] were 0.193, -0.514 and -0.546, respectively. Also, the z-score in assay [8] is 1.66 (inactive).

Turning to `O=C1O[C@H](c2ccccc2)[C@H](c2ccccc2)N2[C@H]1[C@@H](C(=O)NC[C@H](O)c1ccccc1)[C@]1(C(=O)Nc3ccc(C#CC4=CCCCC4)cc31)[C@H]2c1ccc(O)cc1`, the composite z-score in [1] was found to be 0.84; in [2], 0.891; in [3], 0.146; in assay [4] it was 0.962; in assay [5] it was 0.671; in [6] it was 1.4. Also, the results for the composite z-score in assay [7], in assay [9] and in assay [10] were 1.16, 0.826 and -0.0618, respectively. In addition, the z-score in [8] is 0.733 (inactive).

As for `Cc1ccccc1/C=C/C=O`, the composite z-score in assay [1] is -0.162; in assay [2], -0.623; in assay [3], -0.135; in [4], -0.0909; in assay [5], -1.09; in [6], -0.628. In addition, the composite z-score in [7] was -0.631; in assay [9] it was -0.127; in assay [10] it was 0.0957. Besides, the z-score in assay [8] is 0.258 (inactive).

Turning to `CCOC1=C2C(c3ccc(C)cc3)N(S(=O)(=O)c3ccc(C)cc3)CC2n2c(=O)n(-c3ccccc3)c(=O)n2C1` (stereo not given), the composite z-score in assay [1] is -0.19; in assay [2], 0.475; in assay [3] it was 0.0876; in assay [4], 0.94; in assay [5], 1.55; in [6], 1.13. The composite z-score is 0.0031 in assay [7], 0.701 in assay [9] and -0.26 in [10]. In addition, in [8], the z-score was -3.93 (inactive).

Turning to `COc1ccc(C(=O)Nc2cccc(CN3C(=O)[C@@]4(O[C@@H](CCn5cc([C@H](O)c6ccccc6)nn5)[C@H]([Si](C)(C)c5ccc(OC)cc5)[C@H]4C)c4ccccc43)c2)cc1`, the composite z-score in assay [1] was 0.395; in [2], -0.559; in [3] it was -0.123; in assay [4], 0.335; in assay [5] it was 0.336; in [6] it was 0.838. In addition, the results for the composite z-score in assay [7], in [9] and in [10] were 1.14, 0.179 and 0.0373, respectively. Besides, in assay [8], the z-score was -1.47 (inactive).

As to `C=C(/C(=C/C[C@@H](OC(C)=O)c1ccc(CO)o1)c1cnc2ccccc2c1)C(C)C`, the composite z-score in assay [1] is -0.524; in assay [2] it was 1.53; in assay [3] it was -0.0766; in [4], 1.13; in assay [5], 1.53; in [6] it was 0.766. The composite z-score in assay [7] is 1.32; in assay [9], 0.284; in [10] it was -0.0618. For the same compound, in assay [8], the z-score was 0.439 (inactive).

Turning to `[N-]=[N+]=Nc1ccccc1[C@@H]1OC(c2ccc(OCCCO)cc2)=N[C@]1(CCS(=O)(=O)c1ccccc1)C(=O)O`, the composite z-score in assay [1] is 0.0639; in assay [2], 0.459; in assay [3] it was 0.079; in [4], 0.839; in assay [5], 1.57; in [6], 1.53. In addition, the composite z-score in [7] came to 0.862; in [9] it was 0.912; in [10], 0.151. In addition, the z-score in [8] is 3.39 (inactive).

For `CCCNC(=O)[C@@]1(C)c2ccccc2C(=O)N(Cc2cc(F)cc(C(F)(F)F)c2)[C@H]1c1ccc(CO)cc1`, the composite z-score was 0.343 in assay [1]; 1.04 in assay [2]; -0.0901 in assay [3]; -0.104 in assay [4]; -0.639 in [5]; 0.27 in assay [6]. Moreover, the composite z-score was 0.146 in [7], -0.282 in [9] and -0.181 in assay [10]. Besides, in assay [8], the z-score was -0.92 (inactive).

As to `[N-]=[N+]=NCc1ccccc1[C@@H]1OC(c2ccc(OCCCO)cc2)=N[C@]1(Cc1ccccc1N=[N+]=[N-])C(N)=O`, the composite z-score in assay [1] is 0.209; in [2], -0.523; in [3] it was -0.156; in assay [4], 0.385; in assay [5] it was 1.66; in assay [6] it was 2.08. In addition, the results for the composite z-score in assay [7], in [9] and in assay [10] were 1.27, 1.25 and -0.0994, respectively. In addition, the z-score in assay [8] is 0.722 (inactive).

Take `CC(=O)N1Cc2ccccc2C[C@@]2(N=C(c3ccc(OCCCO)cc3)O[C@H]2c2ccccc2)C1=O`: the composite z-score in [1] was found to be 0.136; in [2] it was 0.0287; in assay [3], 0.0933; in assay [4] it was 0.145; in [5] it was 1.09; in assay [6], 1.54. The composite z-score was 1.31 in assay [7], 1.55 in assay [9] and -0.393 in assay [10]. Also, the z-score in [8] was -3.53 (inactive).

With `Cc1ccc(S[C@]2(C(=O)NCc3ccccc3)CC(=O)N(Cc3cc(C(F)(F)F)cc(C(F)(F)F)c3)[C@@H]2c2ccc(CO)cc2)cc1`, the composite z-score in [1] was -0.989; in [2], -0.779; in [3], -0.172; in assay [4] it was -0.596; in assay [5], -0.885; in assay [6], 0.57. For the same compound, the values for the composite z-score in assay [7], in assay [9] and in assay [10] were 0.246, -0.0847 and -0.362, respectively. In addition, the z-score in assay [8] is -0.588 (inactive).

As to `O=C1OCCC/C=C\[C@H]2OC34C=CCN(CCN5CCOCC5)C(=O)[C@H]3N(CCO)C(=O)[C@@H]4C12` (stereo not given in full), the composite z-score in assay [1] was -0.163; in assay [2], -0.435; in assay [3], -0.154; in [4], -0.313; in assay [5], -1.12; in assay [6], -0.501. Besides, the composite z-score in [7] was 0.843; in [9], -0.382; in assay [10], -0.137. Also, the z-score in [8] is 0.808 (inactive).
